Compound activity from PubChem BioAssay.
Compounds with a hit are over-represented: about 2.4% of the library has one in this group of screens.
MEKK3 PB1 HTS: modulators (inhibitors or enhancers) of MEK5 binding to human MEKK3 PB1 domain. Q99759. hit rate 1.4% among 290,000. binding response (% of control), % at 10 µM. bead-based flow cytometry, Alexa488-MEK5 binding to MEKK3; actives lie on both sides; 0 = blocked by unlabeled MEK5, 100 = vehicle;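 active means binding response more than 3 SD above or below the average of its plate-row segment, actives on both sides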;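 further: Alexa488 bead fluorescence after subtracting the streptavidin-only scavenger bead signal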
Arbovirus anti: arbovirus infection inhibition. AID 1251. hit rate 0.37% among 200,000. inhibition, % at 10 µM. arbovirus infection cell-based antiviral screen; in the data active means inhibition above about 30%
MEKK2 mut-MEK5: signal of MEK5 binding to mutant human MEKK2 PB1 domain; bead flow cytometry, Alexa488-MEK5 binding to MEKK2 mutant; percent response, % at 10 µM; hit rate 0.35% among 290,000; AID 1530; in the data active means percent response above about 24%, passing the limit was not always enough
MEKK2 WT-MEK5: raises or lowers MEK5 binding to wildtype human MEKK2 PB1 domain; Q9Y2U5; bead flow cytometry, Alexa488-MEK5 binding to MEKK2 WT; actives lie on both sides; binding response (% of control), % at 10 µM; hit rate 1.1% among 290,000; AID 1531; in the data active means binding response below about 67% or above about 130%
Pf gamet viab: P. falciparum stage V gametocyte viability inhibition; P. falciparum stage V gametocytes, ATP luminescence, 24 h; inhibition, % at 10.9 µM; hit rate 0.065% among 150,000; AID 743093;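 active means inhibition above the mean plus 3 SD of compounds within the control limits, set per campaign, cut at about 38% in these data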
MEKK2wt confirm: raises or lowers MEK5 binding to wildtype human MEKK2, retest; shares compounds with MEKK3 PB1 HTS; bead flow cytometry, Alexa488-MEK5 binding to MEKK2 WT; actives lie on both sides; binding response (% of control), % at 10 µM; hit rate 2.4% among 5,900; AID 1892; in the data active means binding response below about 16% or above about 210%; inactive means in between
MEKK2mut confirm: signal of MEK5 binding to mutant human MEKK2, retest | shares compounds with MEKK3 PB1 HTS | bead flow cytometry, Alexa488-MEK5 binding to MEKK2 mutant | percent response, % at 10 µM | hit rate 2% among 5,900; in the data active means percent response mostly above about 71%, no sharp cut-off; inactive means mostly below about 38%;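 further: higher means compound restores mutant binding toward wildtype level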
MEKK3 confirm: MEKK3-MEK5 PB1 inhibition, single concentration confirmation; shares compounds with MEKK3 PB1 HTS; bead flow cytometry, Alexa488-MEK5 binding to MEKK3; stronger effect = lower value; binding response (% of control), % at 10 µM; hit rate 1.8% among 5,900; AID 1894;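 active means binding response below 72% of control, or above a set upper limit, though filed actives all read lower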
Each line names hits and unclear results; the compound was inactive in the other large screens (follow-up assays come after a bar, where shown); [ ] = remark or other dose.

CC(c1ccccc1)N1CCn2c(nc3cc(NC(=O)c4cccs4)ccc32)C1 (centres undefined)	MEKK3 PB1 HTS 19.0[inhibitor], MEKK2 WT-MEK5 35.0[inhibitor] (no result: Pf gamet viab) | MEKK2wt confirm inactive | MEKK2mut confirm inactive | MEKK3 confirm inactive
CCCN(CCC)C(=O)Cn1c(=O)n(CCCCCC(=O)Nc2ccccc2)c(=O)c2sccc21	none (no result: Pf gamet viab)
Cc1ccc(CN2CCCN(Cc3c(C)cc(C)cc3C)S2(=O)=O)cc1	none (no result: Arbovirus anti, Pf gamet viab)
Cn1c(=O)oc2cc(S(=O)(=O)NCc3ccccc3)ccc21	none (no result: Pf gamet viab)
Cn1ccnc1Sc1cc(NCCCO)c([N+](=O)[O-])c2nonc12	MEKK3 PB1 HTS 132 | MEKK2wt confirm inactive | MEKK2mut confirm inactive | MEKK3 confirm inactive
COc1ccc(C(CCNCc2ccc(F)cc2)c2ccc(F)cc2)cc1 (centres undefined)	none
Fc1ccc(-[n+]2nc(Nc3ccccc3)sc2-c2cccc(Cl)c2Cl)cc1	none (no result: Arbovirus anti)
CCn1c(SCC(=O)N2CCC(C)CC2)nc2c(c1=O)SCC2	none (no result: Arbovirus anti, Pf gamet viab)
COc1ccccc1NS(=O)(=O)c1cc([N+](=O)[O-])ccc1N/N=C/c1c(C)[nH]c2ccccc12	MEKK2 mut-MEK5 67.0 (no result: MEKK2 WT-MEK5, Pf gamet viab) | MEKK2wt confirm inactive | MEKK2mut confirm inactive | MEKK3 confirm inactive
O=C(CSc1ncnc2ccccc12)c1cccs1	MEKK3 PB1 HTS 63[inhibitor] | MEKK2wt confirm inactive | MEKK2mut confirm inactive | MEKK3 confirm inactive
COC(=O)c1ccc(Oc2ccc(C(F)(F)F)cn2)cc1	MEKK3 PB1 HTS 152.0 | MEKK2wt confirm inactive | MEKK2mut confirm inactive | MEKK3 confirm inactive
Cc1cc(-c2nnc(CSc3nnc(NC(=O)c4ccc(C(C)(C)C)cc4)s3)o2)ccc1[N+](=O)[O-]	none (no result: Arbovirus anti)
COc1ccc(C(C(=O)OC(C)CN(C)C)c2ccccc2)cc1 (centres undefined)	MEKK2 mut-MEK5 25 | MEKK2wt confirm inactive | MEKK2mut confirm inactive | MEKK3 confirm 45
CC(=O)N1CCN(Cc2nc3cc(NC(=O)c4ccccc4)ccc3n2C)CC1	none (no result: Pf gamet viab)
COc1cc(-c2noc(C)c2C#Cc2ccsc2)cc(OC)c1OC	none (no result: Arbovirus anti)
Cc1ccccc1OCC(=O)Nc1c2c(nn1C(C)(C)C)CS(=O)(=O)C2	none (no result: Arbovirus anti, Pf gamet viab)
COc1ccc(Cn2c(SCc3ccccc3C)nc3cc(OC)c(OC)cc3c2=N)cc1	MEKK2 mut-MEK5 96, MEKK2 WT-MEK5 278 | MEKK2wt confirm 252 | MEKK2mut confirm 79 | MEKK3 confirm inactive
O=C(Nc1ccccc1)N1N=CCC1c1ccccc1 (centres undefined)	none (no result: Pf gamet viab)
CC(C)(C)c1ccc(OCC(O)CN(CCO)CC(O)Cn2ccc3ccccc32)cc1 (centres undefined)	MEKK3 PB1 HTS 133 | MEKK2wt confirm inactive | MEKK2mut confirm inactive | MEKK3 confirm inactive
O=C(O)Cn1c(-c2cscn2)nc2ccccc21	MEKK3 PB1 HTS 123 (no result: Pf gamet viab) | MEKK2wt confirm inactive | MEKK2mut confirm inactive | MEKK3 confirm inactive
CC#CCN1c2ccccc2[C@]23C[C@@H](C(=O)OC)N(C(=O)c4ccco4)C2=NC(C(=O)OC)=C(C(=O)OC)[C@H]13	MEKK2 WT-MEK5 151.0 (no result: Arbovirus anti) | MEKK2wt confirm inactive | MEKK2mut confirm inactive | MEKK3 confirm inactive
C/C(=C\C=C(C#N)C#N)c1cc(C#N)c(N)o1	none
COc1ccc(-c2[nH]c(-c3ccc(C)cc3)nc2SCC(=O)Nc2nccs2)cc1	MEKK3 PB1 HTS 134 | MEKK2wt confirm inactive | MEKK2mut confirm inactive | MEKK3 confirm inactive
O=c1[nH]n2c(=O)c3c([nH]c2c1N=Nc1cccc(Cl)c1)CCCC3	MEKK3 PB1 HTS 48.0[inhibitor], Arbovirus anti 39.6 | MEKK2wt confirm inactive | MEKK2mut confirm inactive | MEKK3 confirm inactive
CCc1ccc(S(=O)(=O)c2ccc(-n3nc(C)cc3N)cc2)cc1	Arbovirus anti 33.0
Cn1c(=O)oc2cc(S(=O)(=O)NCc3ccc(Cl)cc3)ccc21	MEKK3 PB1 HTS 0.0[inhibitor], MEKK2 WT-MEK5 -6.0[inhibitor] (no result: Arbovirus anti, Pf gamet viab) | MEKK2wt confirm inactive | MEKK2mut confirm inactive | MEKK3 confirm inactive
